Experiment [1] is described as follows: qHTS assay to identify small molecule antagonists of the glucocorticoid receptor (GR) signaling pathway - cell viability counter screen (AID 720693). Also: nearly all actives have a fitted effect of over 55% in size. Background: Quantitative high-throughput screening tests each substance at several concentrations.
The nature of experiment [2]: qHTS assay for identifying genotoxic compounds that show differential cytotoxicity against isogenic chicken DT40 cell lines with known DNA damage response pathways - wild type cell line (AID 743012). Also: nearly all actives have a fitted effect of over 60% in size. Also: potency is read from the fitted curve at half-maximal effect. A digest of the protocol:
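Luminescent ATP viability signal (CellTiter-Glo, 30 min RT) recorded after wild type DT40 cells were incubated with compounds for 40 h at 37 C/5% CO2.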

Experiment [3] in a line: qHTS assay for identifying genotoxic compounds that show differential cytotoxicity against isogenic chicken DT40 cell lines with known DNA damage response pathways - Rev3 mutant cell line (AID 743014). Also: nearly all actives have a fitted effect of over 55% in size. Also: potency is read from the fitted curve at half-maximal effect.
Experiment [4] is described as follows: qHTS assay for identifying genotoxic compounds that show differential cytotoxicity against isogenic chicken DT40 cell lines with known DNA damage response pathways - Rad54/Ku70 mutant cell line (AID 743015). Also: nearly all actives have a fitted effect of over 60% in size. Also: potency is read from the fitted curve at half-maximal effect.
A short description of experiment [5]: qHTS assay to identify small molecule antagonists of the androgen receptor (AR) signaling pathway - cell viability counter screen (AID 743033; also: nearly all actives have a fitted effect of over 45% in size).
A short description of experiment [6]: qHTS assay to identify small molecule antagonists of the androgen receptor (AR) signaling pathway using the MDA cell line - cell viability counter screen (AID 743041; also: nearly all actives have a fitted effect of over 45% in size). A digest of the protocol: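 In this qHTS counter assay, fluorescence intensity after CellTiter-Fluor addition indicated viability of MDA-kb2 AR-luc cells given compounds and R1881 for 16 h at 37C.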

A short description of experiment [7]: qHTS assay to identify small molecule antagonists of the thyroid receptor (TR) signaling pathway - cell viability counter screen (AID 743064). Also: nearly all actives have a fitted effect of over 50% in size. Also: potency is read from the fitted curve at half-maximal effect. A digest of the protocol:
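In rat pituitary GH3.TRE-Luc reporter cells co-exposed to compound and 1 nM T3 for 23.5 h, cytotoxicity was assessed with CellTiter-Fluor in the same wells, read by fluorescence.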

The target in experiment [8] is Androgen receptor (Homo sapiens) (UniProt P10275). Description: qHTS assay to identify small molecule antagonists of the androgen receptor (AR) signaling pathway (AID 743035; active = well fitted inhibition curve with a large enough effect in the signal ratio in the repeat runs, not every such curve was filed as active; the % refers to the signal ratio). A digest of the protocol: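 Quantitative HTS of the Tox21 10K library used HEK293 AR-UAS-bla cells stimulated with R1881 alongside compound for 16 h at 37C, followed by beta-lactamase FRET detection (LiveBLAzer B/G, 2 h, RT).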
Sequence of Androgen receptor (Homo sapiens) (P10275 whole entry, looked up): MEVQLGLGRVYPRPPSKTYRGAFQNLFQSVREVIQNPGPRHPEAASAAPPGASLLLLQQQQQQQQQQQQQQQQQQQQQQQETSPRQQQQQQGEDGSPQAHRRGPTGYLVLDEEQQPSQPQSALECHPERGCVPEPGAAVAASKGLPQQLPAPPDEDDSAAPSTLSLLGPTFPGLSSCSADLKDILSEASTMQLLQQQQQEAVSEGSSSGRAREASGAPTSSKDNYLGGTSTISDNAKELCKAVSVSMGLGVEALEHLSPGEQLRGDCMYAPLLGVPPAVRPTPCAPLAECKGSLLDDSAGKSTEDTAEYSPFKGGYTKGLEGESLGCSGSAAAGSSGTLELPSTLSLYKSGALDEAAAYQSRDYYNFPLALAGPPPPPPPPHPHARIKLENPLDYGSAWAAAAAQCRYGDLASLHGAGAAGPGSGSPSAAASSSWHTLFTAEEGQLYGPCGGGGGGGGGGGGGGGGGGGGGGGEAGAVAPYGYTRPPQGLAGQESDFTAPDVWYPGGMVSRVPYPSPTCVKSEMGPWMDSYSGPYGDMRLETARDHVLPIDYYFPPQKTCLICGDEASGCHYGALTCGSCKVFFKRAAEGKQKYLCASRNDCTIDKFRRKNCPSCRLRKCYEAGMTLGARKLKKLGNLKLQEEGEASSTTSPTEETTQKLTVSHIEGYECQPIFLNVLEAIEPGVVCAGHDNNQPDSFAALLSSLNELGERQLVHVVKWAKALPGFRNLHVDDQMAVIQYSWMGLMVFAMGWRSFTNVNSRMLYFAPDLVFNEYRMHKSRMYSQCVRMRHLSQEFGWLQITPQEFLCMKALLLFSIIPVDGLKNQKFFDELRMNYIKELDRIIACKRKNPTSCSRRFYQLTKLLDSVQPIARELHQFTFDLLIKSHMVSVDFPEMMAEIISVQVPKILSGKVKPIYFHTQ

The target is the same in experiment [9]. Description: qHTS assay to identify small molecule agonists of the androgen receptor (AR) signaling pathway using the MDA cell line (AID 743040; also: nearly all actives have a fitted effect of over 20% in size). The essentials: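 Cell-based luciferase reporter: MDA-kb2, MMTV promoter (AR + GR response elements). 16 h compound exposure at 37C; ONE-Glo, 30 min RT, luminescence.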
The target is the same in experiment [10]. Put plainly: qHTS assay to identify small molecule antagonists of the androgen receptor (AR) signaling pathway using the MDA cell line (AID 743042; also: nearly all actives have a fitted effect of over 55% in size). A digest of the protocol:
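MDA-kb2 cells (human breast carcinoma, stably carrying an MMTV-luciferase reporter responsive to AR and GR) were plated at 3,000 cells/well and preincubated 5 hr at 37C, then given compound plus R1881 agonist for 16 h. ONE-Glo luminescence was read.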

“And” between values parts separate entries of the source, which are not always exact repeats. Identical values can stand only once. Results filed as inconclusive are left out. The source made the active and inactive calls. Unless noted, calls follow the shape of the dose curve; as a rule, active = well fitted curve in the direction sought with a large enough effect in the repeat runs; inconclusive = weak or mixed curves; inactive = no such curve, though single readings can be large; an effect the other way counts as inactive or inconclusive.

Turning to `CCNc1nc(NC(C)C)nc(OC)n1`, the Potency entry in experiment [1], in [2], in [3], in experiment [4], in experiment [5] and in experiment [6] was “inactive” throughout. In experiment [7], the Potency entry was “inactive”.

`O=C1CN=C(c2ccccc2)c2cc([N+](=O)[O-])ccc2N1`: the Potency entry in experiment [1], in experiment [2], in experiment [3], in experiment [4], in experiment [5] and in [6] was “inactive” in each case. For the same compound, in experiment [7], the Potency result is “inactive”.

Turning to `C=CC1CC=CCC1` (stereo not given), the Potency result in [1], in [2], in [3], in experiment [4], in experiment [5] and in experiment [6] was “inactive” throughout. Also, the Potency entry in experiment [7] was “inactive”.

Take `CNNC`: the Potency entry in [1], in experiment [2], in experiment [3], in [4], in [5] and in [6] was “inactive” in each case. Besides, in experiment [7], the Potency result is “inactive”.

Regarding `Cc1cccc(C#N)c1`, the Potency result in experiment [1], in experiment [2], in experiment [3], in experiment [4], in experiment [5] and in experiment [6] was “inactive” each time. The Potency entry in experiment [7] was “inactive”.

Turning to `O=C(Cc1ccccc1)OCc1ccccc1`, the Potency entry in experiment [1], in [2], in [3], in [4], in [5] and in experiment [6] was “inactive” in each case. For the same compound, the Potency result in experiment [7] was “inactive”.

On to `NC(=S)C(N)=S`, for which the Potency entry in [1], in [2], in experiment [3], in [4], in [5] and in experiment [6] was “inactive” throughout.

For `COC(C)(C)C`, the Potency result in experiment [1], in [2], in experiment [3], in experiment [4], in experiment [5] and in experiment [6] was “inactive” each time. Also, the Potency entry in [7] is “inactive”.

For the compound `Cc1cnc[nH]1`, the Potency result in [1], in experiment [2], in experiment [3], in experiment [4], in experiment [5] and in [8] was “inactive” throughout. The Potency result in experiment [9], in experiment [6] and in experiment [7] was “inactive” in each case. Also, the result in experiment [10] was inactive.

With `COc1cc2c(cc1OC)[C@@]13CCN4CC5=CCO[C@H]6CC(=O)N2[C@H]1[C@H]6[C@H]5C[C@H]43`, the Potency entry in experiment [1], in [5], in experiment [6] and in experiment [7] was “inactive” throughout. The Potency is 24.3 µM (active) in [2]; 24.3 µM (active) in [3]; 26.6 µM (active) and 13.7 µM (active) in [4].

Take `CCCCCCBr`: the Potency entry in [1], in experiment [2], in [3], in experiment [4], in [5] and in experiment [6] was “inactive” in each case. Besides, the Potency result in [7] is “inactive”.

Take `N#CCBr`: the Potency entry in experiment [1], in experiment [2], in [3], in experiment [4], in [6] and in [7] was “inactive” throughout.

On to `Cc1nc(N)nc(N)n1`, for which the Potency result in experiment [1], in experiment [2], in experiment [3], in experiment [5], in [8] and in [6] was “inactive” throughout. The Potency result in experiment [7] was “inactive”. In addition, the compound was called inactive in [10].

As to `N#Cc1c(Cl)cccc1Cl`, the Potency entry in [1], in [2], in experiment [3], in experiment [5] and in experiment [6] was “inactive” throughout.

Regarding `CCCCOC(=O)c1ccccc1N`, the Potency result in [1], in experiment [2], in [3], in experiment [5] and in [6] was “inactive” in each case.

Regarding `CCN(CC)C(=O)[C@@H]1C=C2c3cccc4[nH]cc(c34)C[C@H]2N(C)C1`, the Potency result in experiment [1], in experiment [6] and in experiment [7] was “inactive” each time. Further, the Potency in experiment [2] is 8.98 µM (active) and 10.6 µM (active); in [3], 101 µM (active) and 23.7 µM (active); in experiment [4], 31.9 µM (active) and 11.9 µM (active).

In the case of `N#CC(CCc1ccc(Cl)cc1)(Cn1cncn1)c1ccccc1` (stereo not given), the Potency entry in experiment [1] and in [9] was “inactive” each time. For the same compound, the Potency was 13.7 µM (active) in [2], 13.7 µM (active) in [3], 13.7 µM (active) in experiment [4] and 30.6 µM (active) in experiment [7].

For the compound `Cc1coc2c1CCC(C)C2` (stereo not given), the Potency entry in [1], in experiment [2], in [3], in [4], in experiment [5] and in experiment [6] was “inactive” each time. Also, the Potency result in experiment [7] is “inactive”.

Consider `C[N+](=O)[O-]`, for which the Potency entry in [1], in experiment [2], in [3], in experiment [4], in [5] and in experiment [6] was “inactive” each time. Moreover, the Potency result in [7] was “inactive”.

Consider `CC(C)(C)C(=O)C(Oc1ccc(Cl)cc1)n1cncn1` (stereo not given), for which the Potency result in [1], in experiment [6] and in [7] was “inactive” in each case. For the same compound, the figures for the Potency in [2], in experiment [3] and in experiment [4] were 61.1 µM (active), 30.6 µM (active) and 30.6 µM (active), respectively.

Turning to `O=C(CCN1CC1)OCC(CO)(COC(=O)CCN1CC1)COC(=O)CCN1CC1`, the Potency entry in experiment [1], in [2], in [3], in [4], in [5] and in [6] was “inactive” throughout. The Potency entry in [7] was “inactive”.

Consider `COP(N)(=S)Oc1ccccc1C(=O)OC(C)C` (stereo not given), for which the Potency result in experiment [1], in experiment [2], in experiment [3], in [4], in experiment [8] and in [9] was “inactive” in each case. For the same compound, in experiment [6], the Potency entry was “inactive”. In addition, the compound was called inactive in [10].

As to `ClCCOCOCCCl`, the Potency entry in experiment [1], in experiment [2], in [3], in experiment [4], in experiment [5] and in [6] was “inactive” in each case. Further, the Potency entry in experiment [7] is “inactive”.

`CN1CCC(O)(c2ccc(F)cc2)C(C(=O)c2ccc(F)cc2)C1` (stereo not given): the Potency result in experiment [1] and in experiment [5] was “inactive” throughout. In addition, the Potency in experiment [2] is 9.44 µM (active); in [3] it was 13.3 µM (active); in [4] it was 13.3 µM (active); in experiment [7] it was 21.1 µM (active).

For `CCCCc1c(C)nc(NCC)[nH]c1=O`, the Potency entry in experiment [1], in experiment [2], in experiment [3], in experiment [4], in [5] and in experiment [6] was “inactive” throughout. Also, the Potency result in experiment [7] is “inactive”.

On to `CC(CC(C#N)(c1ccccc1)c1ccccc1)N(C)C` (stereo not given), for which the Potency result in experiment [1], in experiment [5] and in experiment [6] was “inactive” in each case. Moreover, the Potency is 30.5 µM (active) in [2], 54.2 µM (active) in [3], 48.3 µM (active) in experiment [4] and 24.2 µM (active) in experiment [7].

Consider `CCC1(c2ccccc2)C(=O)N=C(O)NC1=O` (stereo not given), for which the Potency entry in [1], in experiment [2], in experiment [3], in experiment [5], in experiment [6] and in experiment [7] was “inactive” throughout.

As for `C[C@]12CC[C@H]3[C@@H](CC=C4C[C@@H](O)CC[C@@]43C)[C@@H]1CC[C@@H]2O`, the Potency entry in [1], in experiment [2], in experiment [3], in [6] and in experiment [7] was “inactive” throughout. For the same compound, in experiment [4], the Potency was 29.8 µM (active).

Turning to `CNC(=O)O/N=C(\C)SC`, the Potency entry in experiment [1], in experiment [2], in [3], in experiment [5], in [6] and in [7] was “inactive” throughout.

For the origin of these results see PubChem BioAssay (Tox21).
